Screens from PubChem.
Most compounds without a hit are left out; they make up all but 0.9% or so of the library.
SRC2 TRFRET art = TR-FRET signal artefacts, primary screen, artefact control for PPARgamma SRC-2 agonist project, biochemical; TR-FRET artefact counter-screen; active compounds read high; TR-FRET ratio at 8 µM; 0.4% of 200,000 active; AID 1049, 2008; in the data active = TR-FRET ratio above about 2000
SRC3 TRFRET art = TR-FRET detection interference compounds, artefact control for PPARgamma SRC-3 recruitment agonists, biochemical, TR-FRET ratio | TR-FRET artefact counter-screen, PPARgamma/SRC-3 format; active compounds read high | TR-FRET ratio at 8 µM | 0.39% of 99,000 active | AID 1048, 2008; in the data active = TR-FRET ratio above about 2000
PPARg SRC-2 ag = agonists of PPARg-SRC-2 recruitment, primary screen, biochemical, HTS; activation, % at 8 µM; 0.34% of 200,000 active; AID 1032, 2008; PPARgamma LBD-SRC-2 recruitment;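 also: 0% = vehicle and 100% = reference agonist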
Target sequence (P37231 whole entry, looked up, the tested form may be a part): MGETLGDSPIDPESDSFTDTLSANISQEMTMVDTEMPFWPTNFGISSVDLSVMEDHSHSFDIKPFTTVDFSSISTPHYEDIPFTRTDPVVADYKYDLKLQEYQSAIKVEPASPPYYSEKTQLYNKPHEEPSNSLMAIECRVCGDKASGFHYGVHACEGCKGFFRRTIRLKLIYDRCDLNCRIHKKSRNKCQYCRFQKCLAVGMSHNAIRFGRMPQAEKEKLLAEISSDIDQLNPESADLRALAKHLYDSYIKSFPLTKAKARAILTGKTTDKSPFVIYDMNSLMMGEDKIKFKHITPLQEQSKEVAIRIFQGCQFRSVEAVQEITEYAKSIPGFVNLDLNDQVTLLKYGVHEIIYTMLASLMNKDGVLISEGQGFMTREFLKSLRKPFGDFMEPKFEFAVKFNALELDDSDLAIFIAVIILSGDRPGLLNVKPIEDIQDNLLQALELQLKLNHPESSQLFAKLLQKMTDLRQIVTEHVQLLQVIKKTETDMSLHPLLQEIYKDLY
PPARg SRC-1 ag = PPARgamma agonists recruiting SRC-1 coactivator, primary screen, biochemical | 0.41% of 200,000 active | AID 631, 2007 | activation, % at 8 µM | PPARgamma-SRC-1 coactivator recruitment biochemical assay | Peroxisome proliferator-activated receptor gamma (Homo sapiens), P37231; in the data active = activation above about 19%;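 also: 0% = DMSO and 100% = reference agonist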
SRC1 TRFRET art = TR-FRET detection interference compounds, primary screen, artefact control for PPARgamma SRC-1 recruitment agonists, biochemical, TR-FRET emission ratio | TR-FRET detection artefact counter-screen; active compounds read high | TR-FRET ratio at 8 µM | 0.34% of 99,000 active; in the data active = TR-FRET ratio above about 2300
PPARg SRC3 recr = PPARgamma agonists recruiting SRC-3 coactivator, primary screen, biochemical; 0.26% of 200,000 active; activation, % at 8 µM; Peroxisome proliferator-activated receptor gamma (Homo sapiens), P37231; biochemical PPARgamma/SRC-3 coactivator recruitment assay; in the data active = activation above about 23%;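 also: 0% = DMSO and 100% = reference agonist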
PPARg SRC2 conf = agonists of PPARgamma SRC-2 coactivator recruitment, confirmation, biochemical, HTS. activation, % at 8 µM. 52% of 790 active. biochemical SRC-2 recruitment by PPARgamma. shares compounds with PPARg SRC3 recr. AID 1297, 2008;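 also: 0% = vehicle alone and 100% = reference agonist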
PPARg SRC1 ag = PPARgamma agonists recruiting SRC-1 coactivator, confirmation, biochemical; activation, % at 8 µM; PPARgamma–SRC-1 coactivator recruitment biochemical assay; 43% of 790 active; shares compounds with PPARg SRC3 recr; in the data active = activation above about 20%;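 also: 0% = vehicle wells and 100% = reference agonist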
PPARg SRC3 ag = PPARgamma-driven SRC-3 coactivator recruitment agonists, confirmation, biochemical | shares compounds with PPARg SRC3 recr | biochemical PPARgamma-SRC-3 coactivator recruitment, agonist mode | activation, % at 8 µM | 29% of 790 active; in the data active = activation above about 24%;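 also: 0% = vehicle wells and 100% = reference agonist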
* marks the source's active call; other numbers are inactive results; . = no result given. Rule as the data show it, unless noted: active = activation above about 22%; inactive = the rest.

SMILES	SRC2 TRFRET art	SRC3 TRFRET art	PPARg SRC-2 ag	PPARg SRC-1 ag	SRC1 TRFRET art	PPARg SRC3 recr	PPARg SRC2 conf	PPARg SRC1 ag	PPARg SRC3 ag
Cn1c(-c2sc3cc(C(F)(F)F)cnc3c2-c2cccnc2)n[nH]c1=S	1633	.	18.8	18.8*	.	29.6*	71.8*	56.9*	44.0*
CC(=O)CSc1ncnc2c1oc1ccccc12	5487*	.	114.2*	135.2*	.	218.7*	65.3*	43.4*	43.5*
CCc1cccc2c1NC(=O)[C@]21[C@@H]2C(=O)N(Cc3ccccc3)C(=O)[C@@H]2[C@@H]2CCCN21	1685	.	7.8	11.8	.	-3.6	.	.	.
COc1ccc(C(=O)NCc2ccc3c(c2)cc(C)n3C)cc1	1490	1480	3.0	-3.3	1948	2.3	.	.	.
CC(C)OC(=O)C(C)Nc1n[nH]c(=S)[nH]c1=O (stereo unspecified)	3006*	3327*	66.2*	71.3*	3785*	45.1*	98.2*	73.8*	63.5*
Cc1ccc(C)c(N2CCN(C(=O)c3ccc(Cn4c(=S)[nH]c5ccc(N6CCOCC6)cc5c4=O)cc3)CC2)c1	3479*	3971*	17.4	26.0*	4039*	28.1*	7.0	3.3	6.3
O=C(C1CCN(S(=O)(=O)c2cccc3cccnc23)CC1)N1CCN(c2ccccc2)CC1	1594	1321	-8.3	2.2	1949	2.2	.	.	.
CCSc1nc2c(c(=O)[nH]c(=O)n2C)n1C	1656	.	15.3	7.8	.	4.4	.	.	.
COc1ccc(C(=O)N/N=C/c2ccc(SC)cc2)cc1	1459	1711	0.7	6.0	2123	-2.5	.	.	.
CCOc1ccc(OCc2cccc(C(=O)N3CCCCCC3)c2)cc1	1534	1496	-0.1	2.1	1968	3.8	.	.	.
COc1ccc(CNC(=O)CSc2cc(=O)n(C)c3ccccc23)cc1	2425*	2050*	25.5*	39.8*	2843*	24.2*	37.3*	24.4*	24.1*
CCc1c(C(C)S(=O)(=O)c2ccc(C)cc2)[nH]c(=O)n1-c1ccc(OC(F)(F)F)cc1 (stereo unspecified)	1533	.	11.3	4.2	.	5.7	.	.	.
CC(C)c1nc2sc3c(=O)[nH]c(=S)[nH]c3c2c2c1CCC2	2507*	2640*	32.9*	23.9*	2489*	18.0	23.3*	15.2	13.9
COc1ccc(/C(O)=C2\C(=O)C(=O)N(c3cc(C)on3)C2c2ccccc2OC)cc1 (stereo unspecified)	2135*	.	31.9*	19.2*	.	24.7	30.7*	25.1*	19.3
N#Cc1c(-c2ccccc2)nc(SCC(=O)Nc2ccccc2)[nH]c1=O	1703	1873	6.0	17.2	2166	5.4	.	.	.
COCc1cc(C)n(CC(=O)Nc2ccc(Cl)cc2Cl)c(=O)c1C#N	1735	.	14.3	6.0	.	8.3	.	.	.
CCOc1ccc(C2C(C#N)=C(N)SC(N)=C2C#N)c(OCC)c1	1849	.	4.4	26.7*	.	17.4	6.6	4.3	4.1
Clc1ccc(Cn2ccc(C3CC3)n2)cc1	1408	1433	2.8	-0.9	1557	-2.6	.	.	.
CCOc1ccc(CCNC(=O)COc2cc(=O)n(C)c3ccccc23)cc1OCC	1368	1439	-10.3	-8.3	1630	-5.4	.	.	.
Oc1ccc(Br)cc1C=Nc1cccn2cc(-c3ccccc3)nc12	1895	1820	22.5*	19.0	1670	11.0	17.4	16.5	13.7
c1ccc(-c2nc(-c3cccs3)[nH]c2-c2ccccc2)cc1	1842	.	18.1	24.6*	.	24.0	22.8*	16.0	15.3
CCOC(=O)c1sc2nc(C)[nH]c(=S)c2c1C	2175*	2353*	34.7*	24.6*	2663*	19.7	30.3*	23.0*	20.9
CCC(CC)C(=O)Nc1nnc(-c2cccs2)s1	1582	.	8.5	11.8	.	13.4	.	.	.
